High-throughput results: PubChem BioAssay, Broad Institute
The full list was thinned out, with hits kept by preference.
miR-122 inh – activators of miR-122 sensor in Huh7 cells; Huh7 psiCHECK-miR122 Renilla luciferase sensor, 48 h; activation, % at 12.5 µM; 340,000 compounds, 0.14% hits; AID 623901;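 active = mean activation of 30% or more, with every replicate also reaching 30%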;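 note: 0% = median of neutral control wells and 100% = median of positive control wells; higher luciferase signal means stronger suppression of miR-122 activity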
* hit, by the source's call.

SMILES	miR-122 inh
C[C@@H]1CN([C@@H](C)CO)S(=O)(=O)c2ccc(C#C[C@@H](C)O)cc2O[C@@H]1CN(C)Cc1cncnc1	9
COc1cccc(C#Cc2ccc3c(c2)O[C@H](CN(C)S(=O)(=O)c2ccccc2F)[C@@H](C)CN([C@H](C)CO)S3(=O)=O)c1	-19
COc1cccc(C#Cc2ccc3c(c2)O[C@@H](CN(C)C(=O)CN2CCOCC2)[C@H](C)CN([C@H](C)CO)S3(=O)=O)c1	-7
C[C@@H]1CN([C@H](C)CO)C(=O)c2cc(Br)cnc2O[C@@H]1CN(C)Cc1ccc2c(c1)OCO2	-4
COc1ccc(-c2ccc3c(c2)O[C@H](CN(C)C(=O)c2ccccc2F)[C@@H](C)CN([C@@H](C)CO)S3(=O)=O)cc1	-2
C[C@@H]1CN([C@@H](C)CO)C(=O)c2cc(C#Cc3ccccn3)cnc2O[C@H]1CN(C)Cc1cncnc1	6
CCCN(C)C[C@@H]1Oc2cc(C#CC3(O)CCCC3)ccc2S(=O)(=O)N([C@H](C)CO)C[C@@H]1C	10
CCC(=O)N(C)C[C@@H]1Oc2cc(-c3cccc(C#N)c3)ccc2S(=O)(=O)N([C@@H](C)CO)C[C@@H]1C	2
COCC(=O)N(C)C[C@H]1Oc2ncc(/C=C/c3ccccc3)cc2C(=O)N([C@H](C)CO)C[C@@H]1C	4
COc1cccc(C#Cc2ccc3c(c2)O[C@@H](CN(C)S(=O)(=O)c2ccccc2F)[C@H](C)CN([C@@H](C)CO)S3(=O)=O)c1	5
Cc1nn(Cc2ccc(Cl)c(Cl)c2)c(C)c1NC(=O)c1sc2ccccc2c1Cl	32*
C[C@@H]1CN([C@@H](C)CO)S(=O)(=O)c2ccc(C#CC3(O)CCCC3)cc2O[C@@H]1CN(C)C(=O)c1cccnc1	47*
CCOc1ccc(NC(=S)N(CCCN2CCCC2)Cc2cccn2Cc2ccc(Cl)cc2)cc1	33*
C[C@@H]1CN([C@@H](C)CO)S(=O)(=O)c2ccc(/C=C/c3ccccc3)cc2O[C@H]1CN(C)C(=O)Nc1cccc(F)c1	-9
C[C@@H]1CN([C@H](C)CO)C(=O)c2cc(/C=C/c3ccccc3)cnc2O[C@@H]1CN(C)C(=O)C1CCOCC1	-1
CC(C)NC(=O)Nc1ccc2c(c1)C(=O)N(C)[C@@H]1CC[C@H](CC(=O)NCC(F)(F)F)O[C@H]1CO2	37*
C[C@@H]1CN([C@H](C)CO)C(=O)c2cc(C#CC3(O)CCCC3)cnc2O[C@@H]1CN(C)C(=O)CN(C)C	6
C[C@H]1CN([C@@H](C)CO)S(=O)(=O)c2ccc(C#Cc3ccccc3)cc2O[C@@H]1CN(C)C(=O)Nc1ccccc1	-29
COc1ccccc1-c1ccc2c(c1)O[C@@H](CN(C)S(=O)(=O)c1ccccc1)[C@H](C)CN([C@H](C)CO)S2(=O)=O	-9
C[C@H]1CN([C@@H](C)CO)C(=O)c2cc(-c3ccc(F)cc3)cnc2O[C@@H]1CN(C)Cc1ccccn1	-1
COc1cccc(NC(=O)N(C)C[C@H]2Oc3cc(-c4cccc(C(=O)N(C)C)c4)ccc3S(=O)(=O)N([C@H](C)CO)C[C@@H]2C)c1	-9
C[C@@H]1CN([C@H](C)CO)C(=O)c2cc(-c3cccc(C#N)c3)cnc2O[C@H]1CN(C)Cc1ccccc1	-3
C[C@@H]1CN([C@@H](C)CO)C(=O)c2cc(Br)cnc2O[C@@H]1CN(C)C(=O)CN1CCOCC1	5
CO[C@@H]1CN(C)C(=O)c2cc(NC(=O)c3nc4ccccc4s3)ccc2OC[C@@H](C)N(Cc2ccncc2)C[C@@H]1C	1
CNC[C@H]1Oc2cc(C#CC3CCCCC3)ccc2S(=O)(=O)N([C@H](C)CO)C[C@@H]1C	42*
SMILES	miR-122 inh
Cc1ccc(S(=O)(=O)Nc2ccc3c(c2)C(=O)N(C)[C@@H]2CC[C@H](CC(=O)NCCc4ccncc4)O[C@@H]2CO3)cc1	45*
CCCNC(=O)N1C[C@H]2[C@@H](c3ccccc31)[C@@H](CO)N2Cc1ccc(F)cc1	-92
CNC(=O)C[C@H]1CC[C@@H]2[C@H](COc3ccc(NC(=O)c4cccc(OC)c4)cc3C(=O)N2C)O1	83*
CCCNC(=O)N(C)C[C@H]1Oc2ncc(C#CCC3CCCC3)cc2C(=O)N([C@@H](C)CO)C[C@H]1C	5
C[C@@H]1CN([C@@H](C)CO)C(=O)c2cc(C#CC3(O)CCCC3)cnc2O[C@H]1CN(C)C(=O)Cc1ccccc1	-4
CCC(=O)N1[C@H](CN(C(C)C)S(C)(=O)=O)[C@@H](c2ccccc2)[C@@H]1CO	92*
Cc1noc(C)c1NC(=O)N(C)C[C@H]1Oc2ncc(C#CC3CCCCC3)cc2C(=O)N([C@@H](C)CO)C[C@@H]1C	-6
COc1ccccc1NC(=O)N(C)C[C@H]1Oc2ncc(C#CCC(C)C)cc2C(=O)N([C@H](C)CO)C[C@@H]1C	6
C[C@@H]1CN([C@H](C)CO)S(=O)(=O)c2ccc(Br)cc2O[C@H]1CN(C)CC1CCOCC1	-3
CCOc1ccc(NS(=O)(=O)c2ccc(NC(=S)NC(=O)C(C)C)cc2)cc1	-115
CCCC(=O)Nc1ccc2c(c1)OC[C@H](C)N(C)C[C@H](C)[C@H](OC)CN(C)C2=O	-2
CC(C)NC(=O)N(C)C[C@H]1Oc2cc(-c3ccccc3)ccc2S(=O)(=O)N([C@H](C)CO)C[C@@H]1C	-12
CC(C)NC(=O)N(C)C[C@H]1Oc2cc(C3=CCCCC3)ccc2S(=O)(=O)N([C@@H](C)CO)C[C@@H]1C	-14
CC(=O)Nc1ccc(S(=O)(=O)NCCc2ccc(S(N)(=O)=O)cc2)cc1	-226
CCC(=O)N(C)C[C@H]1Oc2cc(C#Cc3cccnc3)ccc2S(=O)(=O)N([C@@H](C)CO)C[C@@H]1C	-22
C[C@H]1CN([C@@H](C)CO)C(=O)c2cc(C#CC3(O)CCCC3)cnc2O[C@@H]1CN(C)C(=O)C1CCCCC1	2
C[C@@H]1CN([C@H](C)CO)S(=O)(=O)c2ccc(-c3ccccc3)cc2O[C@H]1CN(C)C(=O)C1CCCCC1	-95
C[C@H](CO)N1C[C@H](C)[C@H](CN(C)C(=O)c2ccccn2)Oc2ncc(C#Cc3ccccc3)cc2C1=O	3
C[C@@H]1CN([C@H](C)CO)C(=O)c2cc(C#CC3(O)CCCC3)cnc2O[C@H]1CN(C)S(=O)(=O)c1ccc(F)cc1	-1
CO[C@@H]1CN(C)C(=O)c2ccc(NC(=O)c3ccc(Oc4ccccc4)cc3)cc2OC[C@H](C)NC[C@@H]1C	37*
CCC(=O)N1[C@H](CN(C)C(C)=O)[C@H](c2ccc(-c3cccnc3)cc2)[C@@H]1CO	43*
C[C@@H]1CN([C@H](C)CO)C(=O)c2cc(-c3cccnc3)cnc2O[C@H]1CN(C)Cc1ccc(Oc2ccccc2)cc1	0
COc1ccc(C#Cc2cnc3c(c2)C(=O)N([C@H](C)CO)C[C@H](C)[C@@H](CN(C)CC2CCCC2)O3)cc1	1
C[C@H](CO)N1C[C@H](C)[C@@H](CN(C)Cc2ccccc2)Oc2cc(-c3ccncc3)ccc2S1(=O)=O	-123
C[C@@H]1CN([C@@H](C)CO)C(=O)c2cc(-c3ccncc3)cnc2O[C@@H]1CN(C)C(=O)Cc1ccccn1	0
C[C@H](CO)N1C[C@H](C)[C@H](CN(C)Cc2ccc(-c3ccccc3)cc2)Oc2cc(C#C[C@@H](C)O)ccc2S1(=O)=O	41*
C[C@@H]1CN([C@@H](C)CO)S(=O)(=O)c2ccc(Br)cc2O[C@@H]1CN(C)S(C)(=O)=O	-4
CC(C)C#Cc1ccc2c(c1)O[C@H](CN(C)C(=O)c1ccccc1)[C@@H](C)CN([C@@H](C)CO)S2(=O)=O	-10
C[C@@H]1CN([C@@H](C)CO)C(=O)c2cc(C#CCc3ccccc3)cnc2O[C@@H]1CN(C)Cc1cccc(C(=O)O)c1	-1
